Records with an inconclusive call do not appear. Unmarked numbers belong to inactive results. The source made the active and inactive calls. The call rests on the fitted dose curve; in most records, active means well fitted inhibition curve with a large enough effect; inconclusive means small, poorly fitted or top-dose-only effect; inactive means no such curve, though single readings can be large or run the other way. Numbered stars: 1 amine (or outer) side, 2 acyl side, 3 side chain; on linkers, the order of the positions; unused ones are H or OH. Bridge positions count the residues as written; N and C are the ends. Square brackets hold non-standard residues; d marks the D form. Peptide text beside a SMILES is read from it. ξ: configuration not given here. Phe(3R-OH) = O=C([C@@H](N[*:1])[C@H](O[*:3])c1ccccc1)[*:2]; NMeTrp(4-OMe) = CN[C@@H](Cc1c[nH]c2cccc(OC)c12)C(=O)O; X4 = O=C(C1CC2(c3ccc(O)cc3)c3ccccc3NC2N1[*:1])[*:2]; ξThr(3R)(O-yl) = C[C@@H](O[*:3])C(N[*:1])C(=O)[*:2]; NMeThr(3ξ) = CN[C@H](C(=O)O)C(C)O; ξW = NC(Cc1c[nH]c2ccccc12)C(=O)O; NMeL = CN[C@@H](CC(C)C)C(=O)O; NMeV = CN[C@H](C(=O)O)C(C)C; ξIle = CC[C@H](C)C(N)C(=O)O; ξY = NC(Cc1ccc(O)cc1)C(=O)O; ξV = CC(C)C(N)C(=O)O
On the % scale 0 is the no-effect control and ±100 the full control effect; potency means the concentration at half of the fitted maximal effect.

This assay can be described thus: Secretion counterscreen for inhibitors of the SERCaMP assay screened against the NCATS CANVASS Library (AID 1347390).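 Further: light from luciferase secreted into medium read as a measure of general secretion.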 The note with it: SH-SY5Y constitutive GLuc secretion, luminescence, 20 h; series mostly up to 76.6 µM; activity change, negative = inhibition: at the top concentration. The text has this:
Natural products and their derivatives continue to be wellsprings of nascent therapeutic potential. However, many laboratories have limited resources for biological evaluation, leaving their previously isolated or synthesized compounds largely or completely untested. To address this issue, the Canvass library of natural products was assembled (https://tripod.nih.gov/canvass), in collaboration with academic and industry researchers, for quantitative high-throughput screening (qHTS) across a diverse set of cell-based and biochemical assays. The pure (>85% purity by liquid chromatography/mass spectrometry [LC/MS]) Canvass library of 346 natural products were submitted by 45 academic laboratories and companies around the world. We collected pure natural products to circumvent deconvolution and structure elucidation due to time and resource limitations. The library was formatted into 1536-well plates and evaluated in 50 qHTS (in an 11-pnt concentration series) bioassays with broad scope of disease-relevant mechanisms. The resulting data set from 50 different assays was then systematically analyzed to identify overall trends and specific natural products with interesting biological activities. Reported herein are the results of each individual qHTS and their corresponding assay protocol. Compounds that interfere with the secretory pathway can show activity in the SERCaMP assay. This type of false positive is identified using a constitutively secreted GLuc reporter. National Center for Advancing Translational Sciences (NCAwsTS), Rockville, MD National Institute of Health (NIH), Bethesda, Maryland
SERCaMP secretion assay protocol: 1. In a white-solid bottom 1536-well tissue culture plate (Corning 7494), 5 uL of SH-SY5Y-GLuc STOP cells were dispensed using a Multidrop Combi (Thermo Fisher Scientific) at a final concentration of 1000 cells / well. 2. The assay plates were incubated for 4 hours at 37C, 5% CO2, 95% humidity to acclimate and attach. 3. […] of compounds (in DMSO; columns 5-48), and positive control Brefeldin A (1 mM; 1:2 dilution; 16-points; n = 2; column 2, rows 1-32) were pin transferred into the assay plates using the Kalypsis pin tool (Wako USA) equipped with a 1536-well pin heads. This yields a final concentration range of 0.0001 - 4.6 uM for the Brefeldin A and 0.001 - 77 uM for the compounds. 4. The assay plates were incubated for 20 hours at 37C, 5% CO2, 95% humidity. 5. After incubation, 1 uL of (7x) substrate Coelenterazine (diluted 1:200 in Pierce Glow Assay buffer) was dispensed into columns 1 - 48, rows 1 - 32. 6. The plates were centrifuged for 5 seconds at 1000 rpm. 7. Luminescence signal was obtained via the ViewLux plate reader (Perkin Elmer) using the clear emission filter and 1x binning, 5 seconds exposure settings.
As to `C=C1C[C@@]23C=CC(=O)[C@@](C)(CCC(=O)Nc4c(O)ccc(C(=O)O)c4O)C2C[C@@H]1CC3` (stereo not given in full), the “activity change, negative = inhibition” value is -23%.
Regarding `CC[C@H](C)C(NC(=O)[C@@H](NC)C(C)C)C(=O)NC1C(=O)N(C)[C@@H](C(C)O)C(=O)N[C@@H](C(C)C)C(=O)N(C)[C@@H](CC(C)C)C(=O)NC(C(C)C)C(=O)N(C)[C@@H](C(C)C)C(=O)N(C)[C@@H](Cc2c[nH]c3cccc(OC)c23)C(=O)N[C@@H](C(C)C)C(=O)N[C@@H]([C@H](O)c2ccccc2)C(=O)N[C@@H](C(C)C)C(=O)O[C@@H]1C` (stereo partly drawn) (H-[NMeV][ξIle][ξThr(3R)(O-yl)][NMeThr(3ξ)]V[NMeL][ξV][NMeV][NMeTrp(4-OMe)]V[Phe(3R-OH)]V; ester 3-C), the “activity change, negative = inhibition” value was -13.6%.
Regarding `C[C@@]12C[C@@H](C[C@H]3C(=O)O[C@@H](c4ccoc4)[C@H](OC(=O)c4ccccc4)[C@@H]31)OC2=O`, the “activity change, negative = inhibition” value is -27.4%.
Still for that read-out and setting: with `O=c1cc(-c2ccc(O)c(O[C@@H]3O[C@H](CO)[C@@H](O)[C@H](O)[C@H]3O)c2)oc2cc(O[C@@H]3O[C@H](CO)[C@@H](O)[C@H](O)[C@H]3O)cc(O)c12` the figure was -23.8%.
The same measure, in the same setting: for `C[C@@H]1C(=O)[C@]23CC[C@H]1C[C@]21O[C@H]2C(C)(C)C=CC(=O)[C@@]23COC1=O` the value was -3.61%; for `CCCCCCCCCCCCCCCC(=O)OC/C=C(\C)CCCC(C)CC(C)C(C)C` (stereo not given), 11.7%.
For `C/C=C/c1cc(OC)c2c(c1)[C@@H](C)[C@H](c1ccc(O)c(OC)c1)O2`, the “activity change, negative = inhibition” value was -3.08%.
Consider `CC1(C)CCC[C@]2(C)[C@@H]1CC[C@@]13C[C@@H](CC[C@H]12)C(C)(O)C3` (stereo not given in full), for which the “activity change, negative = inhibition” value is -24%.
With `CC1=CC[C@@]2(C[C@@H]1O)[C@@H](C(=O)O)CC[C@H]2C(C)C`, the “activity change, negative = inhibition” value is 7.32%.
As to `C[C@@H]1C(=O)[C@]23CC[C@H]1C[C@]21O[C@H]2C(C)(C)C=CC(=O)[C@]23COC1=O`, the “activity change, negative = inhibition” value was -19.1%.
Consider `CS/C=C/C(N)=O`, for which the “activity change, negative = inhibition” value is -23.2%.
With `CCCCCCCCCCCCCCC[C@H](O)C[C@@H](O)C[C@@H](O)C[C@@H](O)C[C@@H](O)C[C@H]1CC=CC(=O)O1`, the Potency is 8.6 µM (active).
Turning to `C=C1/C=C\C(CCC)=C\c2csc(n2)C(C)NC(=O)C[C@@]2(CC(=O)O)CCC(=C)[C@H](C1)S2` (stereo not given in full), the “activity change, negative = inhibition” value was -10.4%.
With `OCc1ccc2ocnc2c1`, the “activity change, negative = inhibition” value is -9.37%.
Turning to `COc1cc(O)c2c3c(c(O)cc(C)c13)C(=O)OC2`, the “activity change, negative = inhibition” value is -24.6%.
On the same count and under the same terms, for `O=C(O)[C@@]12COC3(O)C1CCN1CC[C@H]3[C@@H]1c1c2[nH]c2ccccc12` the value was -13.9%.
`CC1=CC2=C[C@H](C)C[C@@]23OC(=C(C)C3=O)CC(C)(C)/C=C/C1=O`: the Potency was 1.93 µM (active).
Turning to `CO[C@H]1/C=C/CC[C@@H](S[C@@H]2O[C@H](CO)[C@@H](O)[C@H](O)[C@H]2O)CC(=O)O[C@@H](/C(C)=C/[C@H](C)C(=O)CCCC2CC(=O)NC(=O)C2)[C@@H](C)[C@@H]1O`, the Potency was 7.67 µM (active).
`C=C1C(=O)O[C@H]2[C@H]1CC/C(CO)=C\CC[C@@]1(C)O[C@@H]21`: the Potency is 34.3 µM (active).
In the case of `O=C(O)CC1OC(=O)c2c(O)cccc21` (stereo not given), the “activity change, negative = inhibition” value is -16.9%.
In the case of `C=C1C(=O)O[C@H]2C[C@H](C)[C@@H]3CC(=O)C(C)=C3[C@H](O)[C@H]12`, the Potency was 34.3 µM (active).
On to `O=C(O)[C@@]12CO[C@@]3(O)C4CCN(CC[C@H]31)[C@H]4c1c2[nH]c2ccccc12`, for which the “activity change, negative = inhibition” value is 4.7%.
`C/C(=C\[C@H](C)C(=O)CCCC1CC(=O)NC(=O)C1)[C@@H]1OC(=O)/C=C/CC/C=C/C[C@@H](O)[C@@H]1C`: the Potency is 3.84 µM (active).
For the molecule `COc1cc(/C=C2/C(=O)N(c3ccc(O)cc3C(=O)O)[C@H](c3ccc(O)c(OC)c3)C2C(=O)Nc2ccc(O)cc2C(=O)O)ccc1O` (stereo not given in full), the “activity change, negative = inhibition” value is 12.2%.
With `CC[C@H](C)[C@H](NC(=O)C(Cc1ccc(O)cc1)NC(=O)C(Cc1c[nH]c2ccccc12)NC(=O)[C@H](C)N)C(=O)N1C(C(=O)NC(Cc2ccc(O)cc2)C(=O)O)CC2(c3ccc(O)cc3)c3ccccc3NC12` (stereo not given in full) (H-A[ξW][ξY]I[X4][ξY]-OH), the “activity change, negative = inhibition” value was 1.75%.
For the molecule `CO[C@@H]1[C@H](O)[C@@H](C)O[C@@H](OC[C@H]2/C=C/C=C/C(=O)C(C)C[C@H](C)C(O[C@@H]3O[C@H](C)CC4(OC(=O)O[C@@H]4C)C3O)[C@@H](C)/C=C/C(=O)OC2C)[C@@H]1OC` (stereo not given in full), the “activity change, negative = inhibition” value is 4.76%.
Take `Oc1ccc([C@H]2Oc3ccc(/C=C/c4cc(O)cc(O)c4)cc3C2c2cc(O)cc(O)c2)cc1` (stereo not given in full): the “activity change, negative = inhibition” value was -24.5%.
Take `CC1(C)C=Cc2c(ccc3c2OC[C@@H](c2ccc(O)cc2O)C3)O1`: the “activity change, negative = inhibition” value is -35%.
For the molecule `CN1C(=O)[C@]23SS[C@@]1(C)C(=O)N2[C@H]1Nc2ccccc2[C@]1(c1c[nH]c2ccccc12)[C@@H]3O`, the Potency was 1.72 µM (active).
Regarding `C=CC(C)(C)C(=O)[C@@H](C)[C@@H]1CC[C@](C)(C=C)O1`, the “activity change, negative = inhibition” value is 23.5%.
With `C=C(C)C(=O)O[C@H]1C[C@H](C)[C@@H](OC(C)=O)CC[C@@]2(C)O[C@@H]2[C@H]2OC(=O)C(COC(C)=O)=C12`, the Potency was 17.2 µM (active).
Turning to `CC(C)=CCC/C(C)=C/Cc1c(O)c(CC=C(C)C)c(O)c2c(=O)c3cc(O)ccc3oc12`, the “activity change, negative = inhibition” value was 12.3%.
As to `CC1(C)CC[C@]2(C(=O)O)CC[C@]3(C)C(=CC[C@@H]4[C@@]5(C)C[C@@H](O)[C@H](O)C(C)(C)[C@@H]5CC[C@]43C)[C@@H]2C1`, the “activity change, negative = inhibition” value is 0.652%.
Turning to `C/C(=C\[C@H](C)C(=O)CCCC1CC(=O)NC(=O)C1)C(O)[C@@H](C)[C@H](O)C/C=C/CC/C=C/C(=O)O` (stereo not given in full), the “activity change, negative = inhibition” value was -6.72%.
Take `CN1C(=O)C2C(N=CN2C)N(C)C1=O` (stereo not given): the “activity change, negative = inhibition” value is 6.93%.
In the case of `C=CC(=C)CC[C@]1(C)[C@H]2C[C@H](OC(=O)C(C)CC)C=C3[C@H](OC(C)=O)O[C@H](OC(C)=O)[C@@]32[C@H](OC)C[C@@H]1C` (stereo not given in full), the Potency is 3.96 µM (active).
As for `Oc1ccc(/C=C2/c3cc(O)cc(O)c3C(c3ccc(O)cc3)[C@H]2c2cc(O)cc(O)c2)cc1` (stereo not given in full), the “activity change, negative = inhibition” value was -23.8%.
Take `C/C=C/C(=O)[C@@H](C)C1=CC(=O)C2=C(O[C@@]34CC[C@H](O)C(C)(C)[C@@H]3CC[C@H](C)[C@@]4(C)C2)C1=O`: the Potency is 17.2 µM (active).
Still for that read-out and setting: for `COC1C(O)C(OC(N)=O)C(Oc2ccc3c(O)c(NC(=O)c4ccc(O)c(CC=C(C)C)c4)c(=O)oc3c2C)OC1(C)C` (stereo not given) the value was 24.3 µM (active).
With `CCC1=C2CCCN3C(=O)O[C@H]([C@H]1OC(C)=O)[C@H]23`, the “activity change, negative = inhibition” value is -11.2%.
